About 79,000 compounds went through this panel and 15% of them were active in at least one assay; those are over-represented in the sample as a whole. Unmarked numbers belong to inactive results. Cut-off read from the data, not from the text of the source: active = growth inhibition above about 70%; inactive = the rest.
Experiment: NCI Yeast Anticancer Drug Screen. Data for the sgs1 mgt1 strain (AID 161);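 note: 0% = growth of cultures given vehicle only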
Conditions: S. cerevisiae sgs1 mgt1 strain, at 50.0 µM, stronger effect = higher value
How it was run: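 Compounds are added to genetically altered yeast, and growth is compared with cultures given vehicle alone to give percent inhibition.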

Row | SMILES | growth inhibition
1 | COc1ccc(CCNC(=O)CC(C)=O)cc1 | -42.3%
2 | CO/C(Cc1cc(O)cc(O)c1)=N\N | 1.25%
3 | CCCNc1nc(Cl)nc2c1cnn2C | 9.5%
4 | NNC(=O)CCC(=O)NC1C2CC3CC(C2)CC1C3 (stereo unspecified) | -18.6%
5 | COC(=O)CCSSCCC(=O)OC | -1.6%
6 | CC1=C(O)c2ccccc2C(=O)C1=O | 40.3%
7 | Cc1cc2nc(CC(O)c3nc4cc(C)c(C)cc4[nH]3)[nH]c2cc1C (stereo unspecified) | -5.1%
8 | C=Cc1c(C)c2cc3[nH]c(cc4nc(cc5nc(cc1[nH]2)C(C)=C5CCC(=O)OC)C(CCC(=O)OC)=C4C)c(C)c3C=C | 10.3%
9 | C=NNC(=O)c1ccncc1 | 6.4%
10 | Nc1nc2cc(COc3ccc(C(=O)O)cc3)ccc2nc1-c1ccccc1 | -13.8%
11 | CC(=O)NC1C(=O)N(c2ccccc2)N=C1C (stereo unspecified) | -0.7%
12 | O=[N+]([O-])c1c(F)cc(F)cc1F | -5.15%
13 | O=C1c2ccccc2-c2nnc(-c3ccc(Cl)cc3)cc21 | -18.2%
14 | CN(C)S(=O)(=O)C1(c2ccccc2)CCCC1 | 6.2%
15 | Clc1ccc2c(NCCCCN=Cc3ccccc3)ccnc2c1 | -14%
16 | Cc1nnc(-c2cn(C3OC(CO)C(O)C3O)c3ncnc(N)c23)nc1C (stereo unspecified) | 1%
17 | O=C(O)Cc1ccc(OCCCCCOc2ccc(CC(=O)O)cc2)cc1 | 20.6%
18 | CC(C)NCC(=O)CCCBr | -3.8%
19 | Nc1ccc(C(=O)O)c([N+](=O)[O-])c1 | -0.5%
20 | Cc1ccccc1CN | -10.8%
21 | CCNC(=O)CCP(=O)(CCC(=O)NCC)CCC(=O)NCC | 3.9%
22 | C1=COC(C=Nc2ccccc2)CC1 (stereo unspecified) | 4.5%

Experiment: NCI Yeast Anticancer Drug Screen. Data for the cln2 rad14 strain (AID 165);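 note: 0% = growth equal to vehicle treated cultures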
Conditions: S. cerevisiae cln2 rad14 strain, at 50.0 µM, stronger effect = higher value
How it was run: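 Yeast carrying cln2 and rad14 alterations (cell cycle control and DNA damage repair) were exposed to compounds. Growth inhibition was measured against vehicle-treated controls.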

Row | SMILES | growth inhibition
23 | Nc1ccc2ccccc2c1S(=O)(=O)O | 4.65%
24 | CCSCC1OC(n2cnc3c(=S)nc(N)[nH]c32)C(O)C1O (stereo unspecified) | 16.4%
25 | Cc1cc(Cc2cc(C)c(O)c(CN(C)C)c2)cc(CN(C)C)c1O | -19.5%
26 | Cc1cccc(N=Cc2ccc(N(CCC#N)S(=O)(=O)c3ccccc3)cc2C)c1 | -8.35%
27 | CCOC(=O)C(CNCc1ccccc1)(c1ccccc1)c1ccccc1 | -31.3%
28 | N#CC(NC(=O)NCCCl)c1ccccc1 (stereo unspecified) | -41.1%
29 | C#CCCOC(=O)c1ccccc1OC(C)=O | 11.5%
30 | CCOCCC(=O)OCCC(C)OC (stereo unspecified) | -26.4%
31 | CC(C)C1CCC(C)(C(N)=O)C1 (stereo unspecified) | -23.4%
32 | CC(=O)C1CCC2C3CCC4CC5(CCC4(C)C3C(=O)CC12C)NC(C(=O)O)CS5 (stereo unspecified) | -6.25%
33 | COC(=O)NS(=O)(=O)C1=Cc2cccc3cccc1c23 | 9.75%
34 | CC(C)C1=C(Cc2ccccc2)C(=O)O/C1=C\c1ccc(O)c(Cl)c1 | 21.4%
35 | COc1cccc(-n2cnc3c(SC)ncnc32)c1 | -27.9%
36 | Cc1ccc(S(=O)(=O)OI(O)CC(F)(F)F)cc1 | -2.05%
37 | O=C1CCCS(=O)(=O)CCC1 | -3.5%
38 | CC(=O)Nc1ccc(/C=C/c2csnn2)cc1 | 8.7%
39 | COc1cccc2c1C(CO)N1C(C#N)C3CC(C(=O)O)C(C1C2)N3C (stereo unspecified) | 3.4%
40 | O=C(O)c1ccc(CSc2ccccc2C(=O)O)cc1 | 15.4%
41 | COc1ccc(CCNC(=O)CC(C)=O)cc1 | 11.4%
42 | CO/C(Cc1cc(O)cc(O)c1)=N\N | -5.65%
43 | CCCNc1nc(Cl)nc2c1cnn2C | 1.25%
44 | NNC(=O)CCC(=O)NC1C2CC3CC(C2)CC1C3 (stereo unspecified) | -0.85%
45 | COC(=O)CCSSCCC(=O)OC | -6.15%
46 | CC1=C(O)c2ccccc2C(=O)C1=O | 36.2%
47 | Cc1cc2nc(CC(O)c3nc4cc(C)c(C)cc4[nH]3)[nH]c2cc1C (stereo unspecified) | 5.1%
48 | C=Cc1c(C)c2cc3[nH]c(cc4nc(cc5nc(cc1[nH]2)C(C)=C5CCC(=O)OC)C(CCC(=O)OC)=C4C)c(C)c3C=C | 13.1%
49 | C=NNC(=O)c1ccncc1 | -37.5%
50 | Nc1nc2cc(COc3ccc(C(=O)O)cc3)ccc2nc1-c1ccccc1 | -2.9%
51 | CC(=O)NC1C(=O)N(c2ccccc2)N=C1C (stereo unspecified) | 22.6%
